SMILES strings stand for the structures. Activity calls are given as the source filed them.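 How the source made its calls, unless noted: active means visually confirmed hit in the image check and inhibition above 20%; inconclusive means visually confirmed hit but inhibition not above 20%; inactive means no visual hit in the image check.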

Test system in the first assay: not listed separately
Description: inhibitors of E-selectin induction by TNFa, primary screen, imaging, HUVEC, immunofluorescence, MLSMR starter and 10KST1 sets (AID 487).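 On inhibition: signal is fraction of cell area covered by stained E-selectin grains.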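 On nuclei count: 100% = median nuclei count of all wells on the same plate.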 The following applies: HUVEC TNFalpha-induced E-selectin immunofluorescence imaging, at 2 µM; inhibition: stronger effect = higher value; nuclei count: measured here: cell number, toxicity.
On to `CCOP(=O)(c1ccc(N(C)C)cc1)C(O)c1c(Cl)cccc1Cl` (stereo not given), for which the nuclei count is 96.2% and the inhibition (as a rule, the drop in the measured response relative to a control, in per cent) was -64.5% (inactive).
With `Cc1[nH]n(C(N)=S)c(=O)c1C(c1ccccc1)C(C#N)C#N` (stereo not given), the nuclei count was found to be 99.1% and the inhibition was 32.6% (inactive).
On to `CCNc1ccc2c(Cl)cc(=O)oc2c1`, for which the nuclei count is 98.3% and the inhibition is -6.6% (inactive).
In the case of `Cc1ccnc(NS(=O)(=O)c2ccc(NC(=O)Cc3cccs3)cc2)n1`, the nuclei count is 104% and the inhibition was -83.5% (inactive).
`O=c1oc2ccccc2c(O)c1CN1CCCCC1`: the nuclei count was 117% and the inhibition was -83.3% (inactive).
As for `CCOCCn1c(CN2CCC(Cc3ccccc3)CC2)nc2c1c(=O)n(C)c(=O)n2C`, the inhibition was 7.1% (inactive) and the nuclei count amounted to 108%.
Consider `NC(=O)c1cc(-c2ccccc2)nc(N2CCOCC2)n1`, for which the inhibition is 25.8% (inactive) and the nuclei count stood at 92.5%.
For the molecule `O=C(CN1C(=O)c2ccccc2S1(=O)=O)Nc1ccc(S(=O)(=O)N2CCCCCC2)cc1`, the nuclei count worked out at 107% and the inhibition was -91.2% (inactive).
Take `COC(=O)C1=C(C)Nc2ncnn2C1c1ccc(C)o1` (stereo not given): the inhibition is 9.8% (inactive) and the nuclei count was found to be 108%.
For `CC1Cc2ccccc2N1C(=O)c1cnsn1` (stereo not given) the same measures were -138% (inactive) and 111%.
For `COc1ccc(C(=O)OCC(=O)NCc2ccco2)cc1OC` the same measures were -12.3% (inactive) and 121%.
With `CCOC(=O)Cn1c(S(=O)(=O)Cc2ccccc2)nc2ccccc21`, the inhibition is -135% (inactive) and the nuclei count worked out at 127%.
Consider `CCOC(=O)C1CCN(c2c(NC3CCCCCCC3)c(=O)c2=O)CC1`, for which the inhibition was -53.1% (inactive) and the nuclei count stood at 118%.
`COc1ccc2c(c1)C1(Nc3ccccc3-c3nc4ccccc4n31)C(=O)N2` (stereo not given): the nuclei count stood at 110% and the inhibition is 13.2% (inactive).
In the same order, the values of `Cc1cccc(NC(=O)CC2NC3CCCCC3NC2=O)c1` (stereo not given) are 106% and 6.9% (inactive).
For `COc1ccc(-c2nc(CCNC(=O)c3ccco3)cs2)cc1OC`, the nuclei count came to 114% and the inhibition is -4% (inactive).
For `CCN(CC)CCCNC1CCS(=O)(=O)C1` (stereo not given) the same measures were 118% and -19.7% (inactive).
For `O=C(C1CCC(CNS(=O)(=O)c2cccc3cccnc23)CC1)N1CCCC1` (stereo not given) the same measures were 112% and -43.8% (inactive).
In the case of `CCCc1cc(Nc2cccc(OC)c2)n2ncnc2n1`, the nuclei count is 111% and the inhibition is -8.3% (inactive).
For `CC(=O)c1c(O)cc(C)n(Nc2nc(C)cc(C)n2)c1=O` the same measures were 91.8% and 28.7% (inactive).
Consider `CCOC(=O)C1CCN(C(=O)CN(Cc2ccccc2)S(C)(=O)=O)CC1`, for which the inhibition was -78.2% (inactive) and the nuclei count worked out at 115%.
On to `Cc1nc(C)c2c(c1C(F)(F)F)-c1ccccc1C2(F)F`, for which the nuclei count was found to be 107% and the inhibition was -30.7% (inactive).
Turning to `CCCC(=O)Nc1ccc(NC(=O)c2ccccc2OC)cn1`, the inhibition was -23.7% (inactive) and the nuclei count stood at 96.3%.
For `O=C(CCc1ccc(S(=O)(=O)N2CCOCC2)cc1)NCCc1ccccn1` the same measures were -158% (inactive) and 144%.
For `COC(=O)c1sc(N)c(C(=O)OC)c1COC(=O)C1CC(=O)N(Cc2ccco2)C1` (stereo not given) the same measures were -45.6% (inactive) and 124%.
In the case of `CCC12CN3CC(CC)(CN(C1)C3c1ccc(OC(C)C)cc1)C2=O` (stereo not given), the inhibition is -15.2% (inactive) and the nuclei count came to 94.3%.
With `Cc1ccccc1-c1nc(CN2CCC(C(=O)N3CCC(C(N)=O)CC3)CC2)c(C)o1`, the inhibition was 7.6% (inactive) and the nuclei count was found to be 87.8%.
On to `CC1(C(=O)NC2CCCCC2)CCC(=O)N1Cc1cccs1` (stereo not given), for which the nuclei count worked out at 130% and the inhibition was -78.3% (inactive).
Consider `CC(=O)Nc1cccc(NC(=O)C2CCCN2C(=O)Nc2ccc(C)cc2)c1` (stereo not given), for which the inhibition is -3.5% (inactive) and the nuclei count turned out to be 111%.
In the same order, the values of `Cn1cccc1Cc1nnc(SCC(N)=O)n1-c1ccc(F)cc1` are -106% (inactive) and 125%.
Take `O=c1cc(CN2CCN(c3ccc(F)cc3)CC2)nc2sccn12`: the nuclei count came out at 109% and the inhibition is -8.5% (inactive).
`Cc1cc2ccccc2n1CCNC(=O)c1ccc(S(=O)(=O)N2CCOCC2)cc1`: the inhibition was -41.3% (inactive) and the nuclei count turned out to be 101%.
On to `COc1cc(N=c2ssnc2Cl)cc(OC)c1`, for which the inhibition was 4.2% (inactive) and the nuclei count stood at 82.2%.
Consider `COc1ccccc1C(=O)N1CCN(CCc2ccccc2)CC1`, for which the nuclei count was determined as 104% and the inhibition is 6% (inactive).
In the case of `CCOc1cc(NC(=O)c2ccco2)c(OCC)cc1NC(=O)COc1ccccc1C`, the nuclei count was found to be 129% and the inhibition is -74.7% (inactive).
In the case of `O=C(c1ccc(CNc2c(N3CCCC3)c(=O)c2=O)cc1)N1CCc2ccccc2C1`, the nuclei count came to 108% and the inhibition is -18.6% (inactive).
As for `CCOC(=O)c1c(C)n(C)c2c(C)cc(O)c(OC(C)=O)c12`, the nuclei count came out at 109% and the inhibition was -12.4% (inactive).
Take `Cc1nnc(SC(=O)N2c3ccccc3Sc3ccccc32)s1`: the inhibition is 27.8% (inactive) and the nuclei count stood at 107%.
For `O=C(O)CCCc1nc(-c2ccccc2)no1`, the nuclei count was determined as 108% and the inhibition is 22.1% (inactive).
Take `Cc1ccc(S(=O)(=O)N2CCN(C(=O)CSc3nnnn3C)C2)cc1`: the inhibition is -89.7% (inactive) and the nuclei count came to 113%.

For a further assay, the target named is Voltage-gated potassium channel subunit beta-2 (Rattus norvegicus) (UniProt P62483). In words: KvBeta enzyme negative modulators, primary screen, biochemical, NADPH fluorescence (AID 622;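 active means fluorescence slope higher than the sample average by over 3 SD, cut at about -0.22 in these data, passing the limit was not always enough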;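 further: slope of raw intensity against log time taken from 70 to 1610 s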). The conditions noted are these: recombinant KvBeta, 4-cyanobenzaldehyde reduction, at 10 µM, stronger effect = higher value.
Voltage-gated potassium channel subunit beta-2 (Rattus norvegicus), sequence (P62483 whole entry, looked up): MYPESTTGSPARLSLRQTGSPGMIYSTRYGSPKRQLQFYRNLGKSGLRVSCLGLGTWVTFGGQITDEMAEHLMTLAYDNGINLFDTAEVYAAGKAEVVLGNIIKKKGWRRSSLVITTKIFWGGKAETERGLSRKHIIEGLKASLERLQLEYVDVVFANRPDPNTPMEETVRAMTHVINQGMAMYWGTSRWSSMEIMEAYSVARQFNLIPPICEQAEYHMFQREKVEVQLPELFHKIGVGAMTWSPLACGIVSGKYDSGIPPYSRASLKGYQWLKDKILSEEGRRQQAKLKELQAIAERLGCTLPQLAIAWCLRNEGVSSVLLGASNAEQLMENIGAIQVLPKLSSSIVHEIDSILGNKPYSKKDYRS
For the molecule `CCOP(=O)(c1ccc(N(C)C)cc1)C(O)c1c(Cl)cccc1Cl` (stereo not given), the fluorescence slope is -0.521 (inactive).
Still for that read-out and setting: for `Cc1[nH]n(C(N)=S)c(=O)c1C(c1ccccc1)C(C#N)C#N` (stereo not given) the value was -0.38 (inactive); for `CCNc1ccc2c(Cl)cc(=O)oc2c1`, -0.255 (inactive); for `Cc1ccnc(NS(=O)(=O)c2ccc(NC(=O)Cc3cccs3)cc2)n1`, -0.408 (inactive).
`O=c1oc2ccccc2c(O)c1CN1CCCCC1`: the fluorescence slope is -0.407 (inactive).
Regarding `CCOCCn1c(CN2CCC(Cc3ccccc3)CC2)nc2c1c(=O)n(C)c(=O)n2C`, the fluorescence slope was -0.473 (inactive).
Regarding `NC(=O)c1cc(-c2ccccc2)nc(N2CCOCC2)n1`, the fluorescence slope is -0.591 (inactive).
Same read-out and setting: the figure for `O=C(CN1C(=O)c2ccccc2S1(=O)=O)Nc1ccc(S(=O)(=O)N2CCCCCC2)cc1` is -0.489 (inactive); for `COC(=O)C1=C(C)Nc2ncnn2C1c1ccc(C)o1` (stereo not given) it is -0.581 (inactive).
Consider `CC1Cc2ccccc2N1C(=O)c1cnsn1` (stereo not given), for which the fluorescence slope is -0.489 (inactive).
For `COc1ccc(C(=O)OCC(=O)NCc2ccco2)cc1OC`, the fluorescence slope is -0.467 (inactive).
Turning to `CCOC(=O)Cn1c(S(=O)(=O)Cc2ccccc2)nc2ccccc21`, the fluorescence slope is -0.579 (inactive).
As for `CCOC(=O)C1CCN(c2c(NC3CCCCCCC3)c(=O)c2=O)CC1`, the fluorescence slope was -0.575 (inactive).
Take `COc1ccc2c(c1)C1(Nc3ccccc3-c3nc4ccccc4n31)C(=O)N2` (stereo not given): the fluorescence slope is -0.493 (inactive).
As to `Cc1cccc(NC(=O)CC2NC3CCCCC3NC2=O)c1` (stereo not given), the fluorescence slope is -0.358 (inactive).
Turning to `COc1ccc(-c2nc(CCNC(=O)c3ccco3)cs2)cc1OC`, the fluorescence slope was -0.524 (inactive).
As to `CCN(CC)CCCNC1CCS(=O)(=O)C1` (stereo not given), the fluorescence slope is -0.502 (inactive).
Same read-out and setting: the figure for `O=C(C1CCC(CNS(=O)(=O)c2cccc3cccnc23)CC1)N1CCCC1` (stereo not given) is -0.549 (inactive).
In the case of `CCCc1cc(Nc2cccc(OC)c2)n2ncnc2n1`, the fluorescence slope was -0.321 (inactive).
On to `CC(=O)c1c(O)cc(C)n(Nc2nc(C)cc(C)n2)c1=O`, for which the fluorescence slope is -0.343 (inactive).
As for `CCOC(=O)C1CCN(C(=O)CN(Cc2ccccc2)S(C)(=O)=O)CC1`, the fluorescence slope is -0.422 (inactive).
Take `Cc1nc(C)c2c(c1C(F)(F)F)-c1ccccc1C2(F)F`: the fluorescence slope was -0.454 (inactive).
For the molecule `CCCC(=O)Nc1ccc(NC(=O)c2ccccc2OC)cn1`, the fluorescence slope is -0.442 (inactive).
The same measure, in the same setting: for `O=C(CCc1ccc(S(=O)(=O)N2CCOCC2)cc1)NCCc1ccccn1` the value was -0.568 (inactive); for `COC(=O)c1sc(N)c(C(=O)OC)c1COC(=O)C1CC(=O)N(Cc2ccco2)C1` (stereo not given), -0.265 (inactive).
As for `CCC12CN3CC(CC)(CN(C1)C3c1ccc(OC(C)C)cc1)C2=O` (stereo not given), the fluorescence slope was -0.528 (inactive).
For `Cc1ccccc1-c1nc(CN2CCC(C(=O)N3CCC(C(N)=O)CC3)CC2)c(C)o1`, the fluorescence slope is -0.548 (inactive).
Take `CC1(C(=O)NC2CCCCC2)CCC(=O)N1Cc1cccs1` (stereo not given): the fluorescence slope was -0.594 (inactive).
The same measure, in the same setting: the figure for `CC(=O)Nc1cccc(NC(=O)C2CCCN2C(=O)Nc2ccc(C)cc2)c1` (stereo not given) is -0.507 (inactive).
With `Cn1cccc1Cc1nnc(SCC(N)=O)n1-c1ccc(F)cc1`, the fluorescence slope was -0.569 (inactive).
As to `O=c1cc(CN2CCN(c3ccc(F)cc3)CC2)nc2sccn12`, the fluorescence slope was -0.477 (inactive).
`Cc1cc2ccccc2n1CCNC(=O)c1ccc(S(=O)(=O)N2CCOCC2)cc1`: the fluorescence slope was -0.603 (inactive).
For `COc1cc(N=c2ssnc2Cl)cc(OC)c1`, the fluorescence slope was -0.557 (inactive).
As for `COc1ccccc1C(=O)N1CCN(CCc2ccccc2)CC1`, the fluorescence slope is -0.385 (inactive).
As for `CCOc1cc(NC(=O)c2ccco2)c(OCC)cc1NC(=O)COc1ccccc1C`, the fluorescence slope is -0.00358 (active).
As for `O=C(c1ccc(CNc2c(N3CCCC3)c(=O)c2=O)cc1)N1CCc2ccccc2C1`, the fluorescence slope is -0.614 (inactive).
On to `CCOC(=O)c1c(C)n(C)c2c(C)cc(O)c(OC(C)=O)c12`, for which the fluorescence slope was -0.467 (inactive).
Same read-out and setting: for `Cc1nnc(SC(=O)N2c3ccccc3Sc3ccccc32)s1` the value was -0.31 (inactive); for `O=C(O)CCCc1nc(-c2ccccc2)no1`, -0.447 (inactive).
On to `Cc1ccc(S(=O)(=O)N2CCN(C(=O)CSc3nnnn3C)C2)cc1`, for which the fluorescence slope is -0.35 (inactive).
